Source: PubChem BioAssay (several laboratories)
Only some compounds are listed: those with a hit (about 0.73% of all), similar ones and a draw of the others.
BioA inh = M. tuberculosis BioA enzyme inhibitors, primary screen, biochemical, plate reader, single point, HTS; purified M. tuberculosis BioA enzyme; inhibition, % at 9.99 µM; 360,000 compounds, 0.096% hits; in the data active = inhibition above about 40%
TcdB GH inh = TcdB glycohydrolase inhibitors, primary screen, biochemical, single point, plate reader | Toxin B (Clostridioides difficile), P18177 | TcdB glycohydrolase enzymatic assay | inhibition, % at 9.99 µM | 350,000 compounds, 0.24% hits; in the data active = inhibition above about 10%
BH1578 lux ind = inducers of Vibrio cholerae quorum light production without autoinducers, primary screen, BH1578 luxS cqsA deficient, single point; V. cholerae BH1578 lux reporter, luminescence, 6 h; activation, % at 18.7 µM; 350,000 compounds, 0.16% hits; AID 588436, 2011; in the data active = activation mostly above about 9.7%, no sharp cut-off
Yp Topo-I inh = Yersinia pestis topoisomerase I inhibitors, primary screen, biochemical, cleavage product accumulation, plate reader, single point; DNA topoisomerase I (Yersinia pestis CO92); Y. pestis Topo-I cleavage product accumulation; activity, % at 10 µM; 360,000 compounds, 0.064% hits; in the data active = activity above about 50%, passing the limit was not always enough
DUSP3 inh = VHR1 phosphatase inhibitors, primary screen, biochemical, absorbance, uHTS; Dual specificity protein phosphatase 3 (Homo sapiens), P51452; recombinant VHR phosphatase, pNPP absorbance; inhibition, % at 13.3 µM; 290,000 compounds, 0.52% hits; AID 1654, 2009; in the data active = inhibition above about 50%
Of the large screens only hits and unclear results are named; the others gave an inactive call; ! = repeats disagree.

O=C(c1ccc(Cl)c(S(=O)(=O)NCc2ccccc2)c1)N1CCN(c2ccccn2)CC1	DUSP3 inh 54.4
CC(=O)C1=C(C)Nc2ncnn2C1c1ccc(F)cc1 (stereo not drawn)	none
O=C(N1CCOCC1)C12CCC3CC(CC(C3)C1)C2	none (no result: TcdB GH inh)
CC1CCCC(C)N1C(=O)c1ccc(CS(=O)(=O)c2ccccc2)cc1 (stereo not drawn)	DUSP3 inh 53
O=C(O)c1ccc2c(c1)N(Cc1cccc(F)c1)C(=O)CS2	TcdB GH inh 20.7
CC(=O)c1cccc(-c2ccnc3c2CC(C(=O)NCc2ccccc2)O3)c1 (stereo not drawn)	TcdB GH inh 10 (no result: DUSP3 inh)
O=C1Cc2cc(S(=O)(=O)NCc3ccccc3Cl)cc3c2N1CCC3	TcdB GH inh 11
C[C@H](CO)N1C[C@H](C)[C@@H](CN(C)C(=O)CCCN(C)C)OCCCC[C@H](C)Oc2ccc(NC(=O)Nc3ccc(F)cc3)cc2C1=O	none (no result: BH1578 lux ind, Yp Topo-I inh, DUSP3 inh)
CN(CCO)c1nc(N)c2c(N)nc3c(c2c1C#N)CC(=O)N3C1CCCC1	none (no result: BioA inh, TcdB GH inh, BH1578 lux ind, Yp Topo-I inh)
O=C(NCc1cccc(Cl)c1)C1Cc2c(-c3cccc(F)c3)ccnc2O1 (stereo not drawn)	none (no result: DUSP3 inh)
C[C@@H]1CCCCO[C@H](CN(C)S(=O)(=O)c2ccc(F)cc2)[C@@H](C)CN([C@H](C)CO)C(=O)c2cc(NC(=O)C3CCCCC3)ccc2O1	none (no result: BH1578 lux ind, Yp Topo-I inh, DUSP3 inh)
CCCNC(=O)N1CC2(C1)[C@H](c1ccccc1)[C@@H](CO)N2C(=O)c1ccncc1	none (no result: BioA inh, BH1578 lux ind, Yp Topo-I inh, DUSP3 inh)
O=C(COc1ccc(Cl)cc1)NCc1nnc2c3ccccc3c(-c3ccccc3)nn12	DUSP3 inh 51 (no result: BioA inh, TcdB GH inh)
CCN(CC)c1ccc2c(-c3ccc(S(=O)(=O)O)cc3S(=O)(=O)[O-])c3ccc(=[N+](CC)CC)cc-3oc2c1	Yp Topo-I inh active
O=C(CSc1nnc(COc2ccc(Cl)cc2)o1)N1c2ccccc2CCc2ccccc21	Yp Topo-I inh 61 (no result: BioA inh, TcdB GH inh)
Cc1ccc(NC(=O)CN(C)Cc2cccs2)cc1Cl	none
CC(C)(C)N1C(=O)Cc2c1nc(N)c1c(N)nc(N3CCCCC3CO)c(C#N)c21 (stereo not drawn)	DUSP3 inh 58 (no result: TcdB GH inh)
Cc1ccc(CN2CCN(Cc3cn[nH]c3C3CCCCC3)CC2CCO)cc1 (stereo not drawn)	DUSP3 inh 52
Cc1ccc(S(=O)(=O)Nc2cccc(C(=O)N3CCOCC3)c2)cc1	none
CCOCCCn1c(=O)c2ccccc2n2c(=S)[nH]nc12	TcdB GH inh 25
Cc1ccc(N2CC(O)Cn3c2nc2c3c(=O)[nH]c(=O)n2C)cc1 (stereo not drawn)	none
O=C(NCC(=O)N1CCN(Cc2ccccc2)CC1)c1ccc(Br)cc1	none
Nc1ccc2c(c1)C(=NO)c1ccccc1-2	none (no result: DUSP3 inh)
CC1CCCCN1CCCNC(=O)CN1C(=O)CSc2ccc(S(=O)(=O)N3CCOCC3)cc21 (stereo not drawn)	DUSP3 inh 50
CO[C@H]1CN(C)C(=O)c2cc(NC(=O)Nc3cc(F)ccc3F)ccc2OC[C@@H](C)N(C(=O)c2cnccn2)C[C@H]1C	none (no result: BH1578 lux ind, Yp Topo-I inh, DUSP3 inh)
CC(=O)c1ccccc1N(C(=O)c1ccco1)C(C(=O)NC1CCCC1)c1ccc(C)cc1 (stereo not drawn)	DUSP3 inh 51.1
Cc1ccc(Nc2nc(CSc3nnc(-c4ccncc4)n3C)cs2)cc1	DUSP3 inh 58 (no result: TcdB GH inh)
CCN(CC)CCNc1cccc2sc3ccccc3c(=O)c12	none (no result: DUSP3 inh)
O=c1oc2ccccc2c(N2CCCCC2)c1CN1CCCCC1	BH1578 lux ind 25 (no result: TcdB GH inh)
Cc1ccc(CN=C(N)Nc2nc(C)cc(C)n2)cc1	DUSP3 inh 57.4
Cc1nc(P(=O)(c2ccccc2)c2ccccc2)c(N2CCOCC2)o1	none (no result: TcdB GH inh)
Cc1c(CCCC(=O)O)sc(N)c1C(=O)c1cccc(C(F)(F)F)c1	TcdB GH inh 11 (no result: DUSP3 inh)
CN(C)CCNc1cccc2sc3ccc(O)cc3c(=O)c12	TcdB GH inh 39.0 (no result: BioA inh, BH1578 lux ind, Yp Topo-I inh, DUSP3 inh)
CCOC(=O)C1CCN(C(=O)c2cccc(N3C(=O)NC4CC3(C)Oc3ccc(C)cc34)c2)CC1 (stereo not drawn)	none
COc1cc(Br)cc(/C=C/c2ccc3cccc(O)c3n2)c1OC	none (no result: BioA inh, DUSP3 inh)
COc1cccc(NC(=O)C[C@@H]2CC[C@@H]3[C@@H](COc4ccc(NC(=O)C5CCCC5)cc4C(=O)N3C)O2)c1	none (no result: BioA inh, BH1578 lux ind, Yp Topo-I inh, DUSP3 inh)
C[C@H]1CN([C@@H](C)CO)C(=O)c2cc(NC(=O)CCCN(C)C)ccc2O[C@@H]1CN(C)Cc1ccc(Oc2ccccc2)cc1	none (no result: BH1578 lux ind, Yp Topo-I inh, DUSP3 inh)
C[C@H]1CN([C@@H](C)CO)C(=O)c2cccc(NC(=O)CCCCCC(=O)Nc3ccccc3N)c2O[C@@H]1CN(C)C	none (no result: BioA inh, BH1578 lux ind, Yp Topo-I inh, DUSP3 inh)
C[C@H]1CN([C@@H](C)CO)C(=O)c2cc(C#CCc3ccccc3)cnc2O[C@@H]1CN(C)C(=O)C1CCOCC1	none (no result: BH1578 lux ind, Yp Topo-I inh, DUSP3 inh)
CCN(CC)c1ccc(NC(=O)c2ccc3c(c2)OCO3)cc1	DUSP3 inh 54
CC(=O)c1ccc(OCc2cc(C(=O)N3CCC[C@H]3CO)no2)cc1	DUSP3 inh 59.8
CC(C)(C)NC(=O)CSc1nnc(-c2ccco2)n1Cc1ccco1	none (no result: TcdB GH inh)
CO[C@H]1O[C@H](CO)[C@@H](OC(=O)Nc2ccccc2)[C@H](OC(=O)Nc2ccc3c(c2)OCO3)[C@@H]1OC(=O)Nc1ccc2c(c1)OCO2	none (no result: BH1578 lux ind, Yp Topo-I inh, DUSP3 inh)
Nc1c(C(=O)c2ccccc2)sc2c1c(=O)[nH]c(=O)n2-c1ccccc1	none (no result: TcdB GH inh)
CCOC(=O)N1CCN(S(=O)(=O)c2cn(C)c(=O)n(C)c2=O)CC1	DUSP3 inh 52
